Some test systems named below: MDA-MB-231 breast; SF-268 CNS; SF-295 CNS; SF-539 CNS; UACC-257 melanoma; M14 melanoma; HCT-15 colon; MALME-3M melanoma; RXF 393 renal; K-562 leukemia.
Common to all, as to assay: NCI-60 one-dose screen, 48 h (100 = growth as untreated, 0 = no growth, -100 = all killed)
What all share (details): 10 µM

About 83,000 compounds went through this panel and 20% of them were active in at least one assay; those are over-represented in the sample as a whole.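 Note: values are percent growth. 100 is the growth of untreated cells, values between 100 and 0 indicate rising inhibition; between -100 and 0 indicates cell death.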 Values without a mark were called inactive. Calls of active or inactive are those of the source. How the source made its calls: active means growth percent below 10; inactive means the rest.

Experimental findings from PubChem BioAssay (NCI) are described below.

As to `CN1CCCNc2c(c(=O)c2=O)NCCCN(C)CCCNc2c(c(=O)c2=O)NCCCN(C)CCCNc2c(c(=O)c2=O)NCCCN(C)CCCNc2c(c(=O)c2=O)NCCCN(C)CCCNc2c(c(=O)c2=O)NCCCN(C)CCCNc2c(c(=O)c2=O)NCCCN(C)CCCNc2c(c(=O)c2=O)NCCC1`, the growth with MDA-MB-231 breast is 46.5%; in the test on SF-268 CNS, -16.5% (active); in the test on SF-295 CNS, 65.9%; in the test on SF-539 CNS, 6.63% (active); with UACC-257 melanoma it was 21.2%; with M14 melanoma, 61.1%. For the same compound, the growth with HCT-15 colon was 62.4%.
Consider `CCCCCCCCCCCCCCCCCC(=O)OCCCCCCC`, for which the growth is 115% with MALME-3M melanoma; 98.7% with MDA-MB-231 breast; 96.4% in the test on RXF 393 renal; 94.9% in the test with SF-268 CNS; 99.9% in the test with SF-295 CNS; 112% with SF-539 CNS. Also, the growth is 109% with UACC-257 melanoma, 108% in the test with M14 melanoma and 95.5% with HCT-15 colon.
`O=C1OCC2=C1C(c1cccc(Br)c1)c1cc3c(cc1N2CCO)CCC3` (stereo not drawn): the growth in the test with K-562 leukemia was 19.4%; with MDA-MB-231 breast, -13% (active); in the test with RXF 393 renal it was 29.5%; in the test on SF-268 CNS it was 14.4%; with SF-295 CNS, -9.25% (active); in the test with SF-539 CNS it was -1.5% (active). The results for the growth in the test on M14 melanoma and with HCT-15 colon were 12.8% and 8.3% (active), respectively.
Take `CC(C)(C)NC/C(=C\c1ccccc1)C(=O)c1ccccc1`: the growth in the test on K-562 leukemia is 6.24% (active); in the test with MDA-MB-231 breast, -23% (active); in the test with RXF 393 renal it was -66.4% (active); in the test on SF-268 CNS, 7.36% (active); in the test on SF-295 CNS it was 85.9%; in the test on SF-539 CNS, -46.2% (active). The growth in the test with UACC-257 melanoma was -8.37% (active); in the test with M14 melanoma it was -30.6% (active); in the test on HCT-15 colon it was -52.1% (active).
Consider `Oc1[nH]c2ccc(Cl)cc2c1/C=c1/ccc2c(c1)N=C(c1cc(F)cc(F)c1)N=2`, for which the growth was 14.8% in the test with K-562 leukemia; 79.3% in the test on MDA-MB-231 breast; 61.6% with RXF 393 renal; 46.7% with SF-295 CNS; 83.3% in the test on SF-539 CNS; 70.5% with UACC-257 melanoma. Also, the values for the growth in the test with M14 melanoma and in the test with HCT-15 colon were 68.5% and 46.1%, respectively.
For the compound `CO/N=C(/C(=O)NC1C(=O)N2C(C(=O)O)=C(COC(N)=O)CSC12)c1ccco1` (stereo not drawn), the growth with MALME-3M melanoma is 94.3%; in the test with MDA-MB-231 breast, 107%; in the test on SF-268 CNS, 124%; in the test on SF-295 CNS it was 105%; in the test with SF-539 CNS, 100%; in the test with UACC-257 melanoma it was 104%. In addition, the growth was 102% in the test on M14 melanoma and 104% with HCT-15 colon.
As to `Clc1ccc(/C=C2\CCCC3=C2N=C2SC=NN2C3c2ccc(Cl)cc2)cc1` (stereo not drawn), the growth in the test on K-562 leukemia is 102%; in the test with MDA-MB-231 breast, 104%; with RXF 393 renal, 105%; in the test with SF-268 CNS, 99.2%; in the test on SF-295 CNS it was 105%; with SF-539 CNS it was 106%. Moreover, the growth was 97.1% with UACC-257 melanoma and 87.3% in the test on HCT-15 colon.
As to `COc1cc(C2CC(c3ccc(Nc4ccnc5cc(Cl)ccc45)cc3)=NN2c2ccc(Cl)cc2)cc(OC)c1OC` (stereo not drawn), the growth was 6.22% (active) in the test on K-562 leukemia; 42.6% with MDA-MB-231 breast; 60.4% in the test with RXF 393 renal; 48.5% in the test on SF-268 CNS; 28.8% with SF-295 CNS; 59.3% in the test on SF-539 CNS. For the same compound, the growth was 61.3% in the test with UACC-257 melanoma and 45.4% in the test on HCT-15 colon.
`COc1ccc(NC(=O)CSc2nc3ccccc3c(=O)n2CCc2ccccc2)cc1`: the growth is 60.3% with MALME-3M melanoma; 61.5% in the test with MDA-MB-231 breast; 53.7% with SF-268 CNS; 91.5% with SF-295 CNS; 79.5% with SF-539 CNS; 87.9% in the test on UACC-257 melanoma. In addition, the growth was 75.3% in the test on M14 melanoma and 92.1% in the test on HCT-15 colon.
As to `Nc1ccn(C2CC(O)C(CO)O2)c(=O)n1` (stereo not drawn), the growth is 99.5% with K-562 leukemia; 115% in the test with MDA-MB-231 breast; 110% in the test with SF-268 CNS; 116% in the test with SF-295 CNS; 98.3% with SF-539 CNS; 113% with UACC-257 melanoma. In addition, the growth is 106% with M14 melanoma and 102% with HCT-15 colon.
As for `COc1cc([C@@H]2c3cc4c(cc3C(Br)[C@H]3COC(=O)[C@H]23)OCO4)cc(OC)c1OC` (stereo partly drawn), the growth is 31.5% in the test with MALME-3M melanoma; -5.49% (active) in the test with MDA-MB-231 breast; -29.9% (active) in the test on SF-268 CNS; -15.4% (active) in the test on SF-295 CNS; -44.5% (active) in the test on SF-539 CNS; 16.2% in the test with UACC-257 melanoma. Moreover, the growth is -8.65% (active) in the test with M14 melanoma and -3.53% (active) in the test on HCT-15 colon.
`CCN1CCC(CCOC)(CN2c3ccccc3Sc3ccc(Cl)cc32)C1` (stereo not drawn): the growth with K-562 leukemia is -15.2% (active); in the test with MDA-MB-231 breast, 35%; in the test on RXF 393 renal, 37.3%; with SF-268 CNS it was 63.3%; in the test on SF-295 CNS it was 72.4%; with SF-539 CNS it was 78%. The growth with UACC-257 melanoma was 24.6%; in the test on M14 melanoma, -65.9% (active); in the test on HCT-15 colon, 49.1%.
As for `Oc1[nH]c2ccc(Cl)cc2c1/C=c1/ccc2c(c1)N=C(c1cccs1)N=2`, the growth in the test with K-562 leukemia was 30.9%; in the test with MDA-MB-231 breast it was 91.2%; in the test on RXF 393 renal, 49.7%; with SF-295 CNS, 41.4%; in the test with SF-539 CNS, 81.3%; in the test with UACC-257 melanoma it was 48.5%. Besides, the growth in the test with M14 melanoma was 77.1%; in the test with HCT-15 colon it was 55.4%.
Consider `COc1ccc(C2CC(c3ccc(N(C)C)cc3)=NN2c2ccc(S(N)(=O)=O)cc2)cc1` (stereo not drawn), for which the growth with MALME-3M melanoma is 83%; in the test with MDA-MB-231 breast, 67.7%; with RXF 393 renal, 63.2%; in the test on SF-268 CNS, 59.6%; in the test with SF-295 CNS it was 35.2%; in the test on SF-539 CNS it was 114%. The figures for the growth in the test with UACC-257 melanoma, in the test with M14 melanoma and in the test on HCT-15 colon were 73.7%, 69.2% and 43%, respectively.
As to `CCn1cc(C(=O)O)c(=O)c2cnc(N3CCCC3)nc21`, the growth is 92.8% with MALME-3M melanoma; 106% in the test with MDA-MB-231 breast; 116% in the test with SF-268 CNS; 94.7% in the test on SF-295 CNS; 100% in the test on SF-539 CNS; 97.2% in the test with UACC-257 melanoma. In addition, the results for the growth with M14 melanoma and with HCT-15 colon were 96.9% and 111%, respectively.
As for `CN(C)CCOc1nc2ccccc2c2c1-c1ccc(Cl)cc1C2=O`, the growth in the test with K-562 leukemia is -29.9% (active); in the test with MDA-MB-231 breast, 14.8%; with RXF 393 renal, -35.6% (active); with SF-268 CNS it was -25.3% (active); in the test on SF-295 CNS, -27.9% (active); in the test on SF-539 CNS it was -1.7% (active). The growth with UACC-257 melanoma is -68% (active); in the test on HCT-15 colon, 5.59% (active).
Turning to `COc1cccc(C2C3=C(COC3=O)N(CCO)c3cc(OC)ccc32)c1` (stereo not drawn), the growth in the test on K-562 leukemia was 17.1%; with MDA-MB-231 breast, 8.33% (active); in the test with RXF 393 renal it was 15.9%; in the test with SF-268 CNS, 31.6%; in the test with SF-295 CNS it was -20.3% (active); in the test on SF-539 CNS, -6.71% (active). For the same compound, the results for the growth with M14 melanoma and in the test with HCT-15 colon were 6.29% (active) and 11.3%, respectively.
For `CCOC(=O)CNC(=O)CCCCSc1ncnc2nc[nH]c12`, the growth was 85.7% in the test with K-562 leukemia; 108% in the test on MDA-MB-231 breast; 113% in the test with SF-268 CNS; 127% in the test with SF-295 CNS; 91.2% in the test on SF-539 CNS; 81.2% in the test with UACC-257 melanoma. Further, the growth in the test on M14 melanoma is 100%; with HCT-15 colon, 101%.
As for `O=c1c2ccccc2nc(SCCN2CCCCC2)n1CCc1ccccc1`, the growth in the test with MDA-MB-231 breast is 66.5%; in the test on SF-268 CNS, 101%; with SF-295 CNS, 87.5%; in the test with SF-539 CNS, 90.2%; in the test with UACC-257 melanoma, 95.9%; in the test with M14 melanoma, 103%. Also, in the test with HCT-15 colon, the growth was 80.7%.
As to `CC(=O)/C(=C/c1ccccc1)C(=O)CC(C)C`, the growth in the test on K-562 leukemia was 41.5%; in the test with MDA-MB-231 breast, 119%; in the test with RXF 393 renal it was 103%; in the test on SF-268 CNS, 95.3%; with SF-295 CNS, 102%; in the test with SF-539 CNS, 109%. Also, the growth with UACC-257 melanoma is 89.6%; in the test with M14 melanoma, 82.9%; in the test on HCT-15 colon, 76.1%.
